In the library only some 18% were active in any assay of this set; here they are far more common.
PLK1 PBD inh – PLK1 (human) polo-box domain binding inhibition | P53350 | Potency, µM, without a hit: max response, negative = inhibition, most hits filed as inhibitors | Plk1 PBD binding of FITC phosphopeptide, fluorescence polarization | AID 720504 | 2.8% of 360,000 active; further: series mostly up to about 57 µM; nearly all actives have a fitted effect of over 65% in size
TDP1 cell CPT – growth inhibition of DT40 Tdp1-/-;hTDP1 cells with camptothecin (screen for TDP1 inhibitors). Potency, µM (top dose mostly 46.2 µM), without a hit: at the highest dose activity change, negative = growth inhibition, actives largely listed as inhibitors. chicken DT40 Tdp1-/-;hTDP1 cells + 20 nM CPT, ATP luminescence, 48 h. AID 686979. 12% of 420,000 active; further: nearly all actives have a fitted effect of over 55% in size
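Cell growth measured by CellTiter-Glo luminescence after a minimum 48 h, 37 C compound exposure with 20 nM CPT in Tdp1-knockout DT40 cells stably expressing hTDP1, seeded 400/well; qHTS titration format.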
KAT2A inh – GCN5L2 (KAT2A) acetyltransferase inhibition. Potency, µM (top dose mostly 58.9 µM), for the others: top-dose activity change, negative = inhibition, most hits filed as inhibitors. 0.21% of 390,000 active. AID 504327. GCN5L2 HAT assay, ThioGlo1 CoA-SH fluorescence
Target sequence (Q92830 whole entry, looked up): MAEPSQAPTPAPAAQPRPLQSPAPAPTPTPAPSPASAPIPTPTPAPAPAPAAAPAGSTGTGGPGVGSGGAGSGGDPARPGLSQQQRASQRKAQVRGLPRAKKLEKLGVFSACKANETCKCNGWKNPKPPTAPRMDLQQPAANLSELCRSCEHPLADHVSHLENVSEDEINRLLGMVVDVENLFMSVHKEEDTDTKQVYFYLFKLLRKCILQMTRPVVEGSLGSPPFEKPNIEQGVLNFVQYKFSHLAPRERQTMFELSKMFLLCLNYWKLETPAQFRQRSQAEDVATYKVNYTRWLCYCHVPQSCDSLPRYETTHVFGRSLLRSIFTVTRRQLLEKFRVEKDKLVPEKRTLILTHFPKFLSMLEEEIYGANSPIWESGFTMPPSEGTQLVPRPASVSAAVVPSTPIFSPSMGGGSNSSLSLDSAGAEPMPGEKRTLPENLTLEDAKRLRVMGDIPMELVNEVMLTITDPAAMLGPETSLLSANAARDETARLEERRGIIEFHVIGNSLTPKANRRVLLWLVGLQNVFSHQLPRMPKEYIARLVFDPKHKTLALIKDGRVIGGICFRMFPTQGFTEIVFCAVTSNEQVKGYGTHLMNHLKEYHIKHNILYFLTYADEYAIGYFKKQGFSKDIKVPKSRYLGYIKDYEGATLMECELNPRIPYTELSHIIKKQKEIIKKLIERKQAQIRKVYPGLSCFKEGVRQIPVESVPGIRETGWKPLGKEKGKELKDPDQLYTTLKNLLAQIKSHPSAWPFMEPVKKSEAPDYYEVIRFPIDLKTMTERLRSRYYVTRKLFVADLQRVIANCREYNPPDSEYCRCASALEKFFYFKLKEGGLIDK
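Preincubate 20nM GCN5L2 with compound 15 min, RT → add 50uM ThioGlo1 + 75uM H3(1-25) + 70uM acetyl-CoA → read fluorescence 0 and 20 min. Primary qHTS; fluorescent artifacts likely.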
VDR inh – inhibitors of human vitamin D receptor | VDR-SRC2-3 peptide fluorescence polarization, 2 h | Potency, µM, for inactives: max response, negative = inhibition, most hits filed as inhibitors | 0.93% of 400,000 active
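Measured by FP: displacement of SRC2-3 coactivator peptide from VDR by library compounds, following a two-hour ambient incubation.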
TDP1 cell noCPT – qHTS for Inhibitors of human tyrosyl-DNA phosphodiesterase 1 (TDP1): qHTS in cells in absence of CPT; Potency, µM (titrated, usually from 46.2 µM), for inactives: at the top dose activity change, negative = growth inhibition, usual class: inhibitors; AID 686978, 2013; 15% of 420,000 active; DT40 Tdp1-/- hTDP1 cells, no CPT, ATP luminescence, 48 h; further: nearly all actives have a fitted effect of over 55% in size
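No-CPT arm: Tdp1-/-;hTDP1 DT40 cells (400/well) plus compounds, incubated ≥48 hr at 37 °C. Readout CellTiter-Glo luminescence.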
TDP1 inh – TDP1 (human) enzyme inhibition; Q9NUW8; recombinant TDP1, AlphaScreen DNA substrate cleavage; Potency, µM (series often up to 130 µM), for the others: at the top dose activity change, negative = inhibition, actives largely listed as inhibitors; 0.28% of 350,000 active; further: nearly all actives have a fitted effect of over 40% in size
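Signal: AlphaScreen proximity between streptavidin donor and anti-FITC acceptor beads on intact substrate. Reaction: Tdp1 1 nM, substrate 15 nM final, 5 min RT after 15 min compound preincubation.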
Numbers without * were called inactive; ? = inconclusive; / = not tested or not shown; ! = not confirmed by another sample; [ ] = dose if it differs, or a comment. The call rests on the fitted dose curve; in most records, active means well fitted curve in the direction sought with a large enough effect; inconclusive means small, poorly fitted or top-dose-only effect, or another doubt; inactive means no such curve, though single readings can be large; an effect the other way counts as inactive or inconclusive. On the % scale 0 is the no-effect control and ±100 the full control effect; potency means the concentration at half of the fitted maximal effect.

SMILES | PLK1 PBD inh | TDP1 cell CPT | KAT2A inh | VDR inh | TDP1 cell noCPT | TDP1 inh
COc1ccccc1N1CCN(CCN(C(=O)c2ccc(I)cc2)c2ccccn2)CC1 | / | / | ? | -19% | / | /
CCOc1ccccc1CNC(=O)C1CCCN(c2nc3ccccc3o2)C1 (stereo unspecified) | / | / | -9% | / | / | -1%
CCC(C)(C)NC(=O)C(c1ccc(C)o1)N(Cc1cccs1)C(=O)Cn1nnc2ccccc21 (stereo unspecified) | -3% | ? | -1% | 11% | ? | -1%
CC(=O)OCCCNc1cc(SCc2ccco2)c2nonc2c1[N+](=O)[O-] | ? | 21µM* | 35% | 79µM* | ? | -3%
O=C(C1CC1)N1CCN(c2nc3ccccc3s2)CC1 | -6% | -24% | -11% | 20% | -11% | 0%
O=C(COc1ccc(/C=C\[N+](=O)[O-])cc1)N1CCOCC1 | ? | ? | -12% | ? | ? | 6%
O=C(NCCc1ccccc1)c1ccc(CSc2nc3cccnc3n2Cc2ccccc2F)cc1 | / | ? | -3% | -1% | 9.2µM* | 7%
Cc1cc(C)c(OCC(=O)N(Cc2ccc(N(C)C)cc2)CC2CCCO2)c(C)c1 (stereo unspecified) | / | 16µM* | -7% | 3% | 10µM* | 9%
CC(C)(C)NC(=O)C[C@H]1C[C@H](C(=O)N2CCOCC2)[C@@]2(CCC3CCCC3)c3[nH]c4ccc(Cl)cc4c3CCN2C1=O | -14% | ? | ? | -2% | 16µM* | 1%[56.1 µM]
COC(=O)[C@@]1(Cc2ccc(F)cc2)[C@H]2c3cc(C(=O)N(C)C)n(Cc4ccc(C(F)(F)F)nc4)c3C[C@H]2CN1C(=O)c1ccccc1 | / | / | / | / | / | 12%
Cc1ccc2ncc(S(=O)(=O)c3ccccc3)c(N3CCCCC3C)c2c1 (stereo unspecified) | 1% | 23µM* | -10% | -5% | 18µM* | 1%
Cc1cccc(/C=N/NC(=O)CC(=O)NCCc2ccccc2)c1 | -5% | 1% | / | -15% | ? | /
Cn1nc(C2CC2)cc1NC(=O)C1(C)CCN1C(=O)Cc1ccc(-c2ccccc2)cc1 (stereo unspecified) | 1% | 21µM* | / | / | 21µM* | /
Cc1cc(N/N=C2\CC(C)CC(C)(C)C2)nc2ccccc12 (stereo unspecified) | 0% | ? | -11% | -10% | ? | 7%
Cc1cc2oc3ccc(NCCCN4CCOCC4)cc3c(=O)c2cc1C | 3% | 10µM* | / | -8% | 13µM* | /
CCOc1ccccc1NC(=O)Cn1c(=O)n(CCCCC(=O)NCCCOC)c(=O)c2ccccc21 | / | -13% | 4% | 0% | -16% | -1%
COc1ccc(CCNC(=S)NC2CCN(Cc3ccccc3)CC2)cc1 | 30µM* | ? | 2% | 23% | 23µM* | 7%
COCc1c(C(=O)OCC(=O)NCCc2ccc(S(N)(=O)=O)cc2)oc2ccccc12 | -11% | 5% | -1% | -3% | -3% | -2%[56.1 µM]
O=[N+]([O-])c1ccc2nc(-c3ccccc3)n(OCc3ccc(Cl)cc3)c2c1 | ? | 15µM* | -1% | 0% | 9.2µM* | /
C[C@@H]1CN([C@@H](C)CO)S(=O)(=O)c2ccc(C#Cc3cccc(F)c3)cc2O[C@@H]1CN(C)CC1CC1 | 4% | ? | / | / | ? | /
Cc1ccccc1-n1cc(-c2ccccc2)nc1SCC(=O)Nc1ccc(F)cc1 | / | ? | -6% | 21% | ? | 8%
CCN(CC)Cc1cc2[nH]c3c4ccc(Cl)cc4ncc3c2cc1OC | -3% | 3.2µM* | -6% | -7% | 5µM* | /
CCOc1ccc2c(c1)C(C)=CC(C)(C)N2 | -2% | 13µM*! | -10% | 45µM*! | ? | 7%
CC(C)c1ccc(NC(=O)CSc2n[nH]c(=O)n2-c2cccnc2)cc1 | -8% | -13% | -20% | 19% | 6% | 3%
c1ccc2c(c1)CCN(c1ncnc3c1[nH]c1ccccc13)C2 | -9% | 4.6µM* | -3% | 14% | 4.6µM* | 5%
SMILES | PLK1 PBD inh | TDP1 cell CPT | KAT2A inh | VDR inh | TDP1 cell noCPT | TDP1 inh
Cc1ccc([C@@H]2CC(=O)[C@@H]3CN(S(=O)(=O)c4ccc(C)cc4)[C@H](c4cccc(Cl)c4)C[C@@H]3N2S(=O)(=O)c2ccc(Cl)cc2)cc1 | -5% | 5% | / | / | -25% | /
COC(=O)Cc1[nH]n(-c2nc3ccccc3s2)c(=O)c1C(C)=Nc1ccc(Cl)cc1 | -2% | 10µM* | -4% | 4% | 21µM* | /
O=C(/C=C/c1ccccc1Br)c1ccc2c(c1)OCO2 | -13% | 21µM* | -12% | ? | 23µM* | 0%
O=C(CNC(=O)C1(c2ccccc2)CC1)Nc1ccc(F)c(F)c1 | -1% | -21% | 2% | -7% | -13% | /
C[C@@H](O)[C@@H]1C(=O)N2C(C(=O)O)=C([C@H]3CCCO3)S[C@H]12 | / | / | 3% | / | / | /
COc1ccc(/C=C2/N=C3CCCCCN3C2=O)cc1 | -13% | 23% | -20% | 6% | -23% | -1%
CCC(=O)NC(=S)NNC(=O)c1ccc(O)cc1 | -6% | -24% | -2% | -17% | ? | 8%
N#C/C(=N\Nc1ccc(Cl)c(Cl)c1)C(=O)C1CC1 | ? | 21µM* | 0% | 6% | 6.5µM* | /
CCC(C)NC(=O)CCc1c(C)nc2cc(-c3ccc(OC)cc3OC)nn2c1C (stereo unspecified) | / | ? | 0% | 1% | ? | 5%
COc1ccccc1CN(C)C[C@@H]1OCc2cnnn2CCCC(=O)N([C@@H](C)CO)C[C@H]1C | 4% | 1% | / | / | -9% | /
CC(C)[C@@H](CC(=O)N[C@@H]1CCCC[C@H]1C(=O)N[C@H](CC(=O)N[C@@H](CCC(=O)O)CC(=O)O)Cc1c[nH]c2ccccc12)NC(=O)C[C@H](Cc1ccccc1)NC(=O)[C@@H]1CCCC[C@H]1N | / | / | / | 0% | / | 6%
Cc1ccc(S(=O)(=O)N2CCCCC2)cc1NC(=O)c1cccs1 | -17% | 26µM* | -2% | 8% | -10% | 1%
CN(C)S(=O)(=O)c1cccc(NC(=S)NC(=O)C2CCCCC2)c1 | -7% | ? | 2% | -12% | 18µM* | 5%
COCCCN1C(=O)N(c2ccccc2)C(=O)C1CC(=O)Nc1ccc(F)cc1 (stereo unspecified) | 2% | ? | -1% | -2% | -1% | 1%
O=C(OCCc1ccccc1)c1cc(O)c(O)c(O)c1 | 7% | 18µM* | -3% | -14% | 23µM* | 1%
CCOc1ccc(C(=S)N2CCCC2)c(OCC)c1 | 12µM* | 21µM* | -2% | ? | ? | 5%
